Compound activity from PubChem BioAssay.
GALR2 antag = antagonists of human galanin receptor 2 (GALR2). O43603. GALR2-expressing cells, antagonist mode. inhibition, % at 4 µM. 140,000 compounds, 0.39% hits; in the data active = inhibition above about 27%;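 note: cells stimulated with galanin 1-16 at roughly its EC80; 0% = agonist challenge control and 100% = basal control without agonist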
Target sequence (O43603 whole entry, looked up): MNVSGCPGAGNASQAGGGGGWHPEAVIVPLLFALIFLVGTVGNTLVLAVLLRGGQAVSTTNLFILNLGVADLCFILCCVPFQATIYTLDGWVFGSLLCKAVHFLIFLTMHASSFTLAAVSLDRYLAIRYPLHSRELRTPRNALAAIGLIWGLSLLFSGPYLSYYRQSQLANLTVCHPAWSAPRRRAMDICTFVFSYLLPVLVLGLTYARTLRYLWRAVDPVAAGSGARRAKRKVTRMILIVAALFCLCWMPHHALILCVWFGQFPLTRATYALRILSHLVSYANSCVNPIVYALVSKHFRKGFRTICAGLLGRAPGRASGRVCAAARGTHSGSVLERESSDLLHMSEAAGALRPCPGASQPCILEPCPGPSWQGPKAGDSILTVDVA
S1P2 ag = activates the human S1P2 receptor; O95136; S1P2-expressing cell line, agonist reporter read-out; activation, % at 4.5 µM; 97,000 compounds, 0.46% hits; in the data active = activation above about 16%;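 note: 0% = vehicle low control and 100% = maximal reference agonist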
PostGolgi ctrl = yeast control strain growth, post-Golgi counter-screen. AID 738. efflux-deficient yeast background strain, growth absorbance A615, 16 h. 98,000 compounds, 5% hits. inhibition, % at 10 µM
PostGolgi yeast = growth inhibition of a yeast mutant, post-Golgi transport screen; post-Golgi transport phenotypic cell assay; 98,000 compounds, 0.9% hits; inhibition, % at 10 µM;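 note: yeast cells grown in 1536-well plates; yeast grown about 18 h at 30C before absorbance read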
GALR2 ag = agonists of human galanin receptor 2 (GALR2) | O43603 | GALR2-expressing cells, agonist activation read-out | activation, % (concentration not given with the values) | 140,000 compounds, 0.48% hits | AID 803; in the data active = activation above about 5%, passing the limit was not always enough;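 note: 0% = vehicle buffer wells and 100% = reference agonist at full effect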
S1P2 blocker = S1P2 (human) receptor antagonism | 97,000 compounds, 0.21% hits | AID 736 | inhibition, % at 5 µM | cell-based S1P2 antagonist assay, inhibition at 5 uM; in the data active = inhibition above about 45%;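 note: CRE beta-lactamase reporter cells expressing human S1P2 stimulated with S1P; 0% = agonist at EC80 alone and 100% = agonist plus reference antagonist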
GALR2 blk conf = confirmation of human galanin receptor 2 (GALR2) antagonists; shares compounds with GALR2 antag; GALR2-expressing cells, antagonist mode, inhibition; inhibition, % at 4 µM; 480 compounds, 60% hits; in the data active = inhibition above about 27%;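 note: cells stimulated with galanin at about its EC80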
BLA inhib ctr = inhibits beta-lactamase reporter in GALR2 antagonist counterscreen; shares compounds with GALR2 antag; CHO NFAT-BLA reporter, beta-lactamase FRET, thapsigargin-stimulated; inhibition, % at 4.2 µM; 480 compounds, 36% hits;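 active = inhibition above the mean inhibition across tested compounds plus 3 SD, cut at about 27% in these data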;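 note: 0% = 500 nM thapsigargin stimulated wells and 100% = unstimulated BSA only wells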
An asterisk follows results filed as active; / = no result given. This is one part of a sample in which hits are shown more often than they occur. Cut-off read from the data, not from the text of the source, unless noted: active = inhibition above about 30%; inactive = the rest.

SMILES	GALR2 antag	S1P2 ag	PostGolgi ctrl	PostGolgi yeast	GALR2 ag	S1P2 blocker	GALR2 blk conf	BLA inhib ctr
COC(=O)[C@@H]1[C@@H](C#N)C2(c3ccccc3-c3ccccc32)N(c2ccc(Cl)cc2)N1C#N	6	-2	/	/	0	13	/	/
Cn1nc(-c2ccc(Cl)cc2)nc2c(=O)n(C)c(=O)nc1-2	94*	-3	107*	106*	4	99*	100*	95*
Cc1[nH]c2ccccc2c1/C=C(\C#N)C(=O)NCc1ccccc1	32*	/	/	/	0	/	22	4
CCCCOCCCNc1ncnc2c1[nH]c1ccccc12	47*	-1	4	3	-1	29	31*	23
CCOC(=O)c1ccccc1N/C=C/C(=O)c1cccs1	27*	/	/	/	-1	/	27*	11
COc1ccc(Nc2ccc3c(c2)=NC2(CCCCC2)[N+]=3[O-])cc1	8	-4	3	1	-2	25	/	/
Cc1c(C(=O)OC(C)C)nnn1-c1nonc1N	8	-4	/	/	-3	-2	/	/
O=C(NCCc1c[nH]c2ccccc12)[C@@H]1C[C@H]1[C@@H](NP(=O)(c1ccccc1)c1ccccc1)c1ccccc1	0	/	/	/	-2	/	/	/
Cc1ccccc1Nc1cccc2nonc12	33*	/	/	/	-3	/	38*	47*
CCOc1ccc(C2=Nn3c(nnc3-c3ccccc3OC)SC2)cc1	33*	5	18	5	5.3*	6	32*	60*
CC1CCN(CCOCCOc2ccc(Br)cc2Cl)CC1	8	/	/	/	0	/	/	/
CC(=O)SC(C[N+](=O)[O-])c1cn(C(C)=O)c2ccccc12 (configuration not stated)	35*	-10	28	10	-1	29	56*	21
Cc1ccccc1Oc1cc(-n2ncc(Cl)c(Cl)c2=O)ncn1	82*	/	/	/	-2	/	97*	103*
CC(Cl)C(=O)Nc1ccccc1C#N (configuration not stated)	22	/	/	/	-1	/	/	/
CC(C)N(Cc1nc(-c2ccccc2)no1)C(=O)Cc1ccccc1	-6	-1	29	-8	-2	4	/	/
Oc1ccccc1/C=N/Nc1ccccc1	30*	/	/	/	-1	/	38*	13
Cc1occc(=O)c1OC(=O)Nc1ccc(Cl)c(Cl)c1	4	/	/	/	0	/	/	/
COc1ccc(OC)c(S(=O)(=O)N2CCCCCC2)c1	28*	/	-9	5	-2	/	2	0
COc1ccccc1-n1nc(C(=O)Nc2ccc3c(c2)OCO3)c2ccccc2c1=O	42*	/	4	-1	-2	/	26	31*
Cc1onc(-c2ccccc2)c1C(=O)Nc1nc2c(s1)CCCC2	27*	-2	34*	-8	-1	-9	8	4
Cc1ccc(S(=O)(=O)O/N=C2\CCCc3ccccc32)cc1	5	-6	0	17	-6	2	/	/
Cc1cc(C)n(CC(O)COc2ccc(OCC(O)Cn3nc(C)cc3C)cc2)n1 (configuration not stated)	-5	-6	/	/	-1	-28	/	/
CCCCCNCc1cccc(Br)c1	1	-1	0	5	-1	-15	/	/
Cc1ccccc1-c1nc2ccccc2[nH]1	-1	0	/	/	-2	-14	/	/
CC1=C(C(=O)OCC(C)C)C(c2cccs2)NC(=S)N1 (configuration not stated)	-4	/	/	/	0	/	/	/
SMILES	GALR2 antag	S1P2 ag	PostGolgi ctrl	PostGolgi yeast	GALR2 ag	S1P2 blocker	GALR2 blk conf	BLA inhib ctr
COc1cccc(C(=O)Nc2ccccc2)c1	1	-9	0	15	-1	-2	/	/
Nc1ccc2c(c1)C/C(=C/c1ccco1)C2=O	29*	/	/	/	-2	/	33*	36*
Cc1ccc(NC(=O)CN(C)C(=O)Cn2ncc(Cl)c(Cl)c2=O)cc1	60*	/	/	/	-2	/	83*	33*
S=c1[nH]nc(COc2ccc(Cl)cc2)n1C1CCCCC1	-5	-3	/	/	0	-6	/	/
O=C(Nc1ccccc1)N1CCn2c1nc1ccccc12	19	0	14	0	-1	0	/	/
Cc1ccc(S(=O)(=O)CC2CSc3nc4ccccc4n32)cc1 (configuration not stated)	36*	-5	9	18	-1	58*	29*	7
CC(CC(=O)c1cccs1)CC(=O)c1cccs1	33*	-9	18	-4	-4	15	9	5
